Assay outcomes (PubChem)
Rows were chosen to be rich in hits. Some 28% of all compounds tested hit in one or more screens of this group.
CYP2C9 inh = blocks human cytochrome P450 2C9 | actives 20% (n = 96,000) | inhibition, % at 5 µM | P11712 | CYP2C9 Supersomes, luciferin-H conversion, luminescence;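 active means blocking of liver enzyme CYP2C9 beyond about 50% at 5 µM, limit read from the data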
CYP2C9 activ = increases human cytochrome P450 2C9 activity. P11712. recombinant CYP2C9, luciferin-H conversion, luminescence; stronger effect = higher value; factor 1 = untreated enzyme, 0 = blocked. activation factor at 5 µM. actives 1.4% (n = 96,000);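 active means activation factor of 2 or more for CYP2C9 at a 5 µM dose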
CYP2C19 inh = human CYP2C19 inhibition. AID 778. inhibition, % at 5 µM. actives 21% (n = 96,000). P33261. CYP2C19 Supersomes, luciferin-H EGE luminescence, 30 min;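 active means CYP2C19 inhibition above a set limit at 5 µM in the primary screen, cut at about 50% in these data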
CYP2C19 act = increases human CYP2C19 enzyme activity | P33261 | recombinant CYP2C19, luciferin-H EGE luminescence; stronger effect = higher value; 0 = fully inhibited enzyme, 1 = untreated enzyme | activation factor at 5 µM | 96,000 tested, under 10 active | AID 1025;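 active means activation factor of at least 2 at 5 µM in the primary screen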
CD11b adhes inh = inhibitors of human CD11b/CD18 binding to fibrinogen; P05107+P11215; K562 CD11b/CD18 adhesion to fibrinogen, ATPlite luminescence; Mn2+ added to activate the integrin; inhibition, % at 10 µM; actives 0.54% (n = 93,000); AID 1497;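 active means primary inhibition of 50% or more at 10 µM, then 40% or more on retest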
Target sequence (P05107 whole entry, looked up, other chains not shown): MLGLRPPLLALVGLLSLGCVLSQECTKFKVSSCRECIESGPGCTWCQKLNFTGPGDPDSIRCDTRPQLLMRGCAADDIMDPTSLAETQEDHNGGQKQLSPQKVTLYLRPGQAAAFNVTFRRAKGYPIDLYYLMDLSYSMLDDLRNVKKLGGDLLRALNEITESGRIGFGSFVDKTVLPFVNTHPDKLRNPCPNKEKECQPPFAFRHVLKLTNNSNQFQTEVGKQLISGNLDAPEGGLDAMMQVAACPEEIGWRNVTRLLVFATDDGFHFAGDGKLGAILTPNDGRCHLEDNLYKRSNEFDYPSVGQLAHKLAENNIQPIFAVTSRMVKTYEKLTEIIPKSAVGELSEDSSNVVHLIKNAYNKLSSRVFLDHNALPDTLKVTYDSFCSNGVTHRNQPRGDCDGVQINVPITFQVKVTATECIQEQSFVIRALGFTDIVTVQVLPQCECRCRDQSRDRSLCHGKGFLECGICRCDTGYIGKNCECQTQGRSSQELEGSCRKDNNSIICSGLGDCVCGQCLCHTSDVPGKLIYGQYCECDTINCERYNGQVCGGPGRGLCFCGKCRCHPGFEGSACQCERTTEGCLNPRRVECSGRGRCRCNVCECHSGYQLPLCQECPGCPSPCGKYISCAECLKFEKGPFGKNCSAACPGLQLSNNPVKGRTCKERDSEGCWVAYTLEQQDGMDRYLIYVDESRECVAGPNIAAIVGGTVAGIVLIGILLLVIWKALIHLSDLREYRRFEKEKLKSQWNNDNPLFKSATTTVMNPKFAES
CD11b adhes enh = enhancers of human CD11b/CD18 binding to fibrinogen | P05107+P11215 | K562 CD11b/CD18 adhesion to fibrinogen, ATPlite luminescence | activation, % at 10 µM | actives 0.07% (n = 93,000);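 active means 10 µM primary screen giving 50% or more activity, confirmed by 40% or more on retest at that dose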
Each line names hits and unclear results; the compound was inactive in the other large screens.

COC(=O)c1sccc1NC(=O)CSc1ccccc1NS(=O)(=O)c1ccc(Br)cc1	CYP2C9 inh 80
Oc1ccc(-c2nc3ncccn3c2Nc2ccc3c(c2)OCCO3)cc1	CYP2C9 inh 69.7
O=C1NC(Nc2nccs2)(C(F)(F)F)C(=O)N1CCc1ccccc1 (stereo unspecified)	CYP2C9 inh 85, CYP2C19 inh 89
CCN(c1ccc(C)c(C)c1)S(=O)(=O)c1c(C)[nH]c(=O)[nH]c1=O	none
CSc1ccc(/C=N/NC(=O)CN2CCN(Cc3ccc(C)cc3)CC2)cc1	none (no result: CYP2C9 inh, CYP2C9 activ, CYP2C19 inh, CYP2C19 act)
Cc1ccc(C)c(NC(=S)NNC(=O)c2sccc2C)c1	CYP2C9 inh 89, CYP2C19 inh 79
CCN(CC)S(=O)(=O)c1cc(C(=O)Oc2cccc(-c3cnc4ccccc4n3)c2)ccc1Br	CYP2C19 inh 64
Cc1ccc(S(=O)(=O)N2CCC(C(=O)N3CCC[C@H]3C(=O)NCc3ccco3)CC2)cc1	none
Cc1cccc(Nc2nc(N)nc(CN3CCN(Cc4ccc5c(c4)OCO5)CC3)n2)c1	none
N#C/C(C(=O)NCc1ccccc1)=C1/N=C(NC(=O)c2cccs2)c2ccccc21	none (no result: CYP2C9 inh, CYP2C9 activ, CYP2C19 inh, CYP2C19 act)
CCNC(=O)/C(C#N)=C/c1c(N2CCN(Cc3ccc4c(c3)OCO4)CC2)nc2c(C)cccn2c1=O	none (no result: CYP2C9 inh, CYP2C9 activ, CYP2C19 inh, CYP2C19 act)
COc1ccc(S(=O)(=O)NCc2ccccc2Cl)cc1OC	CYP2C9 activ 2.3, CYP2C19 inh 95
COc1ccc(-c2nnc(SCC(=O)Nc3nc4ccccc4s3)n2C)cc1	none
Cc1cc(C)n(CCOc2ccc(Cl)cc2Cl)n1	CYP2C19 inh 96.8
Cc1cc(C)c(NC(=O)C2c3ccccc3Oc3ccccc32)c(C)c1	none (no result: CYP2C9 inh, CYP2C9 activ, CYP2C19 inh, CYP2C19 act)
Cc1nn(C(C)C(=O)N2CCN(c3ccccn3)CC2)c(=O)c2cc3occc3n12 (stereo unspecified)	none
C=CCNc1nc2c3ccccc3n(C(C)=O)c2s1	CYP2C9 inh 68
COc1ccccc1CNC(=O)C(CCSC)NS(=O)(=O)c1ccc2c(c1)oc(=O)n2C (stereo unspecified)	CYP2C19 inh 91
Cc1ccc2[nH]c(=O)c(C(c3nnnn3CCc3ccccc3)N3CCOCC3)cc2c1 (stereo unspecified)	none
c1ccc2nc3c(nc2c1)[nH]c1ccccc13	none
CCOC(=O)C1(Cc2ccc(O)cc2)NC(c2ccco2)C2C(=O)N(c3ccccc3F)C(=O)C21 (stereo unspecified)	none
Cn1cc(CC(=O)NCCCN2CCCC2=O)c2ccccc21	CYP2C9 activ 2.4
CCOc1ccc(C(=O)/C=C/c2ccc(SC)cc2)cc1	CYP2C19 inh 62 (no result: CD11b adhes inh, CD11b adhes enh)
CCCCOc1ccc(-c2nnn(CC(=O)Nc3ncc(CC(=O)OCC)s3)n2)cc1	CYP2C9 inh 76
COc1ccc(CCNC(=O)CC2SC(=NCCC(C)C)NC2=O)cc1OC (stereo unspecified)	none (no result: CYP2C9 inh, CYP2C9 activ, CYP2C19 inh, CYP2C19 act)
Cc1nn(CCc2nc(-c3ccco3)cs2)c2[nH]c(=O)cc(C(F)(F)F)c12	CYP2C9 inh 71.2, CYP2C19 inh 56.0
Cc1ccccc1OCc1nnc(SCC(=O)Nc2ccc3c(c2)OCO3)n1C	CYP2C19 inh 76
COc1ccc(C(=O)N2CCCCC2)cc1S(=O)(=O)Nc1ccccc1	none (no result: CD11b adhes inh, CD11b adhes enh)
CNc1oc(-c2ccccc2)nc1C#N	none
CC1(c2ccc3noc(-c4ccccc4)c3c2)OCCO1	CYP2C19 inh 50
CCCCn1c(NS(=O)(=O)c2ccc(C)cc2)c(S(=O)(=O)c2ccccc2)c2nc3ccccc3nc21	none (no result: CYP2C9 inh, CYP2C9 activ, CYP2C19 inh, CYP2C19 act)
Cc1cccc(NC(=O)Cn2cnc3c(oc4nc5c(cc43)COC(C)(C)C5)c2=O)c1	none (no result: CYP2C9 inh, CYP2C9 activ, CYP2C19 inh, CYP2C19 act)
COc1ccc2nc(NC(=S)N(C)C)sc2c1	CYP2C9 inh 94, CYP2C19 inh 99, CD11b adhes inh 60
COc1ccc(C)cc1NC(=S)N1CCN(c2ccccn2)CC1	none (no result: CYP2C9 inh, CYP2C9 activ, CYP2C19 inh, CYP2C19 act)
CCN(CC)S(=O)(=O)c1ccc(C(=O)N2CCCCC2)cc1	CYP2C9 inh 70.3
CCOc1ccc(CNC(=O)C2CCN(S(=O)(=O)CC)CC2)cc1OC	none (no result: CD11b adhes inh, CD11b adhes enh)
COc1cc(OC)cc(-n2nnnc2SCC(=O)NCc2ccc3c(c2)OCO3)c1	CYP2C19 inh 53
Cc1cccc(C)c1-n1c(C)cc(/C=N/NC(N)=S)c1C	CYP2C9 inh 93, CYP2C19 inh 91
C=CCc1ccc(OCCn2cccc2C=O)c(OC)c1	CYP2C19 inh 70 (no result: CD11b adhes inh, CD11b adhes enh)
COc1ccc(/C(=C/c2ccc(OC(F)F)c(OC)c2)C(=O)O)cc1OC	none (no result: CYP2C9 inh, CYP2C9 activ, CYP2C19 inh, CYP2C19 act)
COc1cccc(-c2csc(N3CCN(Cc4ccccc4)CC3)n2)c1	none
CCN(CC)S(=O)(=O)c1ccc2oc(C(=O)N3CCCCCC3)c(C)c2c1	CYP2C9 inh 56.5
CC(C)NC(=O)c1onc(CSc2cccc(Cl)c2)c1C(=O)O	CYP2C9 inh 64.4 (no result: CD11b adhes inh, CD11b adhes enh)
CCOC(=O)CCP(=O)(O)C(O)c1ccc(OC)cc1 (stereo unspecified)	none
CCC(C)Nc1nc2c(c(=O)n(C)c(=O)n2C)n1Cc1ccc(F)cc1 (stereo unspecified)	none
Cc1cc(Cl)ccc1OCCCC(=O)NO	none (no result: CD11b adhes inh, CD11b adhes enh)
Cc1nc2ncnn2c(N2CCN(c3cccc(C(F)(F)F)c3)CC2)c1C	CYP2C19 inh 64
CCOC(=O)c1c(-c2ccccc2)csc1NC(=O)c1cccc(N2C(=O)CCC2=O)c1	CYP2C9 inh 83.8 (no result: CD11b adhes inh, CD11b adhes enh)
CC1CCN(c2cc(=O)n(C3CCCCC3)c(=O)[nH]2)CC1	none
CN(Cc1nnc(SCC(=O)NCCc2ccccc2)n1C)S(=O)(=O)c1ccccc1	none
CC(O)CN1C(=O)C(CC(=O)Nc2ccc(Cl)cc2)SC1=Nc1ccccc1 (stereo unspecified)	CYP2C9 inh 67, CYP2C19 inh 72
CC(C)Sc1nc2ccccc2n1CC(N)=O	none
CCOC(=O)CC(=O)CSc1nc(N)c(C#N)c(-c2ccc(F)cc2)c1C#N	CYP2C9 inh 53, CYP2C19 inh 62
COc1nc(OC)nc(N2CCC(C(=O)NCc3cccs3)CC2)n1	none
Cc1cccc(C)c1Nc1nnc(SCC(=O)NC(=O)c2cccn2C)s1	none (no result: CYP2C9 inh, CYP2C9 activ, CYP2C19 inh, CYP2C19 act)
Cc1occc1-c1nnc(SCC(=O)c2c[nH]c3ccccc23)n1C	CYP2C9 inh 54, CYP2C19 inh 98
CCCCCCCCOC(=O)C1=C(C)Nc2nnnn2C1c1cccs1 (stereo unspecified)	CYP2C9 inh 94, CYP2C19 inh 76
COc1ccc(CCNC(=O)C2(C)CCC(=O)N2Cc2ccc3c(c2)OCO3)cc1OC (stereo unspecified)	CYP2C19 inh 54
O=C(Nc1ccc2c(c1)OCO2)OCc1ccccc1	CYP2C19 inh 92
NC(=O)Cc1c[nH]c2cccc(O)c12	none
Cc1ccc(C(=O)NNc2nc3ccccc3nc2C(F)(F)F)cc1	none (no result: CD11b adhes inh, CD11b adhes enh)
Cc1ccccc1NC(=O)CNc1ccccc1C(=O)NCc1ccco1	CYP2C19 inh 68
Cc1c(C(=O)Nc2ccc(F)cc2)oc2ccc(S(=O)(=O)N3CC(C)CC(C)C3)cc12 (stereo unspecified)	CYP2C9 inh 57.8
COc1cccc(C(=O)NC2CC3CCCC(C2)N3CC(=O)Nc2ccc(N(C)C)cc2)c1 (stereo unspecified)	CYP2C9 inh 79 (no result: CD11b adhes inh, CD11b adhes enh)
Cc1cccc(Nc2nc(NCc3ccco3)nc(N3CCOCC3)n2)c1	CYP2C9 inh 92, CYP2C19 inh 82
